According to PubChem BioAssay AID1159580 (chemical genetic matrix, 2015):
Values joined by “and” are separate entries in the source; they are usually repeats but may differ in a detail not shown here. Equal entries are not always repeated. Hit rate of the full screen: of about 5,500 compounds, about 2,000 (36%) were called active. Another 18% or so got no clear call; they are omitted. Rule as the data show it: active = normalized growth mostly below about 0.91 (no sharp cut-off); inconclusive = no clear call, values can overlap the other calls; inactive = mostly above about 0.92. This is one part of the list.

Assay: chemical genetic growth profiling, strain panel (AID 1159580);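 also: tested at 20 µM; growth read once vehicle control cultures reached saturation at 30 °C; 1 = growth at the plate median or of vehicle wells; lower values mean less growth of the strain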
Conditions: S. cerevisiae deletion strains, growth OD

Measured: normalized growth

C=C1c2cccc(O)c2C(O)=C2C(=O)[C@]3(O)C(O)=C(C(N)=O)C(=O)[C@@H](N(C)C)[C@@H]3[C@@H](O)[C@H]12
inactive: locus YAL013W, strain DEP1, stronger effect = lower value 0.997 | locus YAL021C, strain ccr4, stronger effect = lower value 1.02 | locus YAL026C, strain drs2, stronger effect = lower value 1.01 | locus YAL030W, strain snc1, stronger effect = lower value 1.01 | locus YBL061C, strain skt5, stronger effect = lower value 1.01 | locus YBR009C, strain hhf1, stronger effect = lower value 1 | locus YBR021W, strain FUR4, stronger effect = lower value 1.01 | locus YBR023C, strain chs3, stronger effect = lower value 1 | locus YBR171W, strain sec66, stronger effect = lower value 1.02 | locus YBR229C, strain ROT2, stronger effect = lower value 0.987 | locus YBR231C, strain swc5, stronger effect = lower value 1.02 | locus YBR279W, strain paf1, stronger effect = lower value 1.01 | locus YCL011C, strain gbp2, stronger effect = lower value 1.01 | locus YCL016C, strain dcc1, stronger effect = lower value 1.02 | locus YCL029C, strain bik1, stronger effect = lower value 0.965 | locus YCL061C, strain MRC1, stronger effect = lower value 1.02 | locus YCL069W, strain vba3, stronger effect = lower value 1.01 | locus YCR088W, strain abp1, stronger effect = lower value 0.997 | locus YDL005C, strain med2, stronger effect = lower value 1.02 | locus YDL035C, strain GPR1, stronger effect = lower value 0.98 | locus YDL040C, strain nat1, stronger effect = lower value 1.02 | locus YDL074C, strain BRE1, stronger effect = lower value 0.962 | locus YDL101C, strain DUN1, stronger effect = lower value 0.978 | locus YDL134C, strain PPH21, stronger effect = lower value 1.01 | locus YDL185W, strain tfp1, stronger effect = lower value 0.925 | locus YDL192W, strain arf1, stronger effect = lower value 0.971 | locus YDR001C, strain nth1, stronger effect = lower value 1.01 | locus YDR069C, strain doa4, stronger effect = lower value 1.01 | locus YDR101C, strain arx1, stronger effect = lower value 0.957 | locus YDR137W, strain rgp1, stronger effect = lower value 0.927 | locus YDR150W, strain NUM1, stronger effect = lower value 0.99 | locus YDR159W, strain sac3, stronger effect = lower value 1.01 | locus YDR162C, strain NBP2, stronger effect = lower value 0.981 | locus YDR195W, strain ref2 0.997 | locus YDR297W, strain sur2, stronger effect = lower value 1.01 | locus YDR318W, strain mcm21, stronger effect = lower value 0.975 | locus YDR334W, strain swr1, stronger effect = lower value 1.01 | locus YDR335W, strain msn5, stronger effect = lower value 1.01 | locus YDR388W, stronger effect = lower value 0.991 | locus YDR392W, strain spt3, stronger effect = lower value 0.957 | locus YDR502C, strain sam2, stronger effect = lower value 1 | locus YEL003W, strain gim4, stronger effect = lower value 1 | locus YEL037C, strain rad23, stronger effect = lower value 1.01 | locus YEL061C, strain CIN8 (second series), stronger effect = lower value 1.01 | locus YEL061C, strain CIN8, stronger effect = lower value 0.988 | locus YER015W, strain faa2, stronger effect = lower value 0.991 | locus YER016W, strain bim1, stronger effect = lower value 0.946 | locus YER110C, stronger effect = lower value 0.997 | locus YER111C, strain swi4, stronger effect = lower value 1.01 | locus YER155C, strain BEM2 (second series), stronger effect = lower value 0.966 | locus YER155C, strain BEM2, stronger effect = lower value 1.01 | locus YER167W, strain BCK2, stronger effect = lower value 0.992 | locus YFR010W, strain ubp6, stronger effect = lower value 1.02 | locus YGL078C, strain dbp3, stronger effect = lower value 0.993 | locus YGL086W, strain mad1, stronger effect = lower value 0.993 | locus YGL167C, strain pmr1, stronger effect = lower value 1.02 | locus YGL173C, strain kem1, stronger effect = lower value 1.01 | locus YGL227W, strain vid30, stronger effect = lower value 1.01 | locus YGL240W, strain doc1, stronger effect = lower value 1.03 | locus YGL248W, strain PDE1, stronger effect = lower value 0.979 | locus YGL253W, strain hxk2, stronger effect = lower value 1.01 | locus YGR078C, strain PAC10, stronger effect = lower value 0.928 | locus YGR135W, strain pre9, stronger effect = lower value 0.987 | locus YGR229C, strain SMI1, stronger effect = lower value 0.947 | locus YGR252W, strain gcn5, stronger effect = lower value 1.11 | locus YHR013C, strain ard1, stronger effect = lower value 1.02 | locus YHR027C, strain rpn1, stronger effect = lower value 1.01 | locus YHR030C, strain SLT2, stronger effect = lower value 0.994 and 0.979 | locus YHR079C, strain IRE1 (second series), stronger effect = lower value 0.982 | locus YHR079C, strain IRE1, stronger effect = lower value 0.978 | locus YHR094C, strain hxt1, stronger effect = lower value 0.992 | locus YHR129C, strain ARP1, stronger effect = lower value 0.982 | locus YHR142W, strain chs7, stronger effect = lower value 1.05 | locus YHR200W, strain rpn10, stronger effect = lower value 0.97 | locus YIL066C, strain RNR3, stronger effect = lower value 0.948 | locus YIL073C, strain SPO22, stronger effect = lower value 0.945 | locus YIL125W, strain kgd1, stronger effect = lower value 0.989 | locus YIR030C, strain dcg1, stronger effect = lower value 1 | locus YJL092W, strain hpr5, stronger effect = lower value 1.01 | locus YJL095W, strain BCK1 (second series), stronger effect = lower value 1.02 | locus YJL095W, strain BCK1, stronger effect = lower value 0.899 and 0.972 | locus YJL115W, strain asf1, stronger effect = lower value 1.03 | locus YJL129C, strain trk1, stronger effect = lower value 1.04 | locus YJL134W, strain LCB3, stronger effect = lower value 0.992 | locus YJL154C, strain vps35, stronger effect = lower value 1.04 | locus YJL164C, strain tpk1, stronger effect = lower value 0.983 | locus YJL166W, strain qcr8, stronger effect = lower value 1.02 | locus YJL168C, strain set2, stronger effect = lower value 0.982 | locus YJL187C, strain SWE1 (second series), stronger effect = lower value 0.929 | locus YJR043C, strain POL32, stronger effect = lower value 0.923 | locus YJR066W, strain TOR1, stronger effect = lower value 0.913
